# Reference: the supplement of paper PMC4466140
# Target: AgAbp1
# Assay: SPOT peptide array binding signal intensity (averaged, normalized) (arbitrary units (background-subtracted, floor 0; scale differs between SH3 domains)); higher = stronger binding of the SH3 domain to the peptide
# Method in brief: (§1)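 Detection of bound protein relied on anti-GST antibody, an HRP anti-mouse secondary and luminol, with imaging and quantification in Genespotter. The bound protein was GST-fused SH3 domains from four yeast species, incubated at 10 μg/ml overnight at 4°C in TBS-based blocking buffer on cellulose membranes carrying synthetic 15-mer peptides with cysteines replaced by serines. Binding signal is normalized, background-subtracted spot intensity averaged over replicates, in arbitrary units that differ between domains.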
row,Binder,SPOT peptide array binding signal intensity
1,FLIKFTPKFPQSIDH,11

# Target: AgBbc1
# Assay: as above
# Method in brief: as §1
row,Binder,SPOT peptide array binding signal intensity
1,FLIKFTPKFPQSIDH,89.8

# Target: AgBem1-D1
# Assay: as above
# Method in brief: as §1
row,Binder,SPOT peptide array binding signal intensity
1,FLIKFTPKFPQSIDH,681

# Target: AgBzz1-D1
# Assay: as above
# Method in brief: as §1
row,Binder,SPOT peptide array binding signal intensity
1,FLIKFTPKFPQSIDH,120

# Target: AgBzz1-D2
# Assay: as above
# Method in brief: as §1
row,Binder,SPOT peptide array binding signal intensity
1,FLIKFTPKFPQSIDH,229

# Target: AgCyk3
# Assay: as above
# Method in brief: as §1
row,Binder,SPOT peptide array binding signal intensity
1,FLIKFTPKFPQSIDH,165

# Target: AgFus1
# Assay: as above
# Method in brief: as §1
row,Binder,SPOT peptide array binding signal intensity
1,FLIKFTPKFPQSIDH,1690

# Target: AgHof1
# Assay: as above
# Method in brief: as §1
row,Binder,SPOT peptide array binding signal intensity
1,FLIKFTPKFPQSIDH,45

# Target: AgHse1
# Assay: as above
# Method in brief: as §1
row,Binder,SPOT peptide array binding signal intensity
1,FLIKFTPKFPQSIDH,1660

# Target: AgLsb1
# Assay: as above
# Method in brief: as §1
row,Binder,SPOT peptide array binding signal intensity
1,FLIKFTPKFPQSIDH,2.5

# Target: AgLsb4
# Assay: as above
# Method in brief: as §1
row,Binder,SPOT peptide array binding signal intensity
1,FLIKFTPKFPQSIDH,1180

# Target: AgMyo5
# Assay: as above
# Method in brief: as §1
row,Binder,SPOT peptide array binding signal intensity
1,FLIKFTPKFPQSIDH,1.5

# Target: AgNbp2
# Assay: as above
# Method in brief: as §1
row,Binder,SPOT peptide array binding signal intensity
1,FLIKFTPKFPQSIDH,669

# Target: AgRvs167
# Assay: as above
# Method in brief: as §1
row,Binder,SPOT peptide array binding signal intensity
1,FLIKFTPKFPQSIDH,15

# Target: AgSho1
# Assay: as above
# Method in brief: as §1
row,Binder,SPOT peptide array binding signal intensity
1,FLIKFTPKFPQSIDH,814

# Target: AgSla1-D1-D2
# Assay: as above
# Method in brief: as §1
row,Binder,SPOT peptide array binding signal intensity
1,FLIKFTPKFPQSIDH,524

# Target: AgSla1-D3
# Assay: as above
# Method in brief: as §1
row,Binder,SPOT peptide array binding signal intensity
1,FLIKFTPKFPQSIDH,33.8

# Target: CaAbp1-D1
# Assay: as above
# Method in brief: as §1
row,Binder,SPOT peptide array binding signal intensity
1,FLIKFTPKFPQSIDH,172

# Target: CaAbp1-D2
# Assay: as above
# Method in brief: as §1
row,Binder,SPOT peptide array binding signal intensity
1,FLIKFTPKFPQSIDH,120

# Target: CaBbc1
# Assay: as above
# Method in brief: as §1
row,Binder,SPOT peptide array binding signal intensity
1,FLIKFTPKFPQSIDH,75

# Target: CaBem1-D1
# Assay: as above
# Method in brief: as §1
row,Binder,SPOT peptide array binding signal intensity
1,FLIKFTPKFPQSIDH,103

# Target: CaBzz1-D1
# Assay: as above
# Method in brief: as §1
row,Binder,SPOT peptide array binding signal intensity
1,FLIKFTPKFPQSIDH,819

# Target: CaBzz1-D2
# Assay: as above
# Method in brief: as §1
row,Binder,SPOT peptide array binding signal intensity
1,FLIKFTPKFPQSIDH,281

# Target: CaCyk3
# Assay: as above
# Method in brief: as §1
row,Binder,SPOT peptide array binding signal intensity
1,FLIKFTPKFPQSIDH,136

# Target: CaFus1
# Assay: as above
# Method in brief: as §1
row,Binder,SPOT peptide array binding signal intensity
1,FLIKFTPKFPQSIDH,3550

# Target: CaHof1
# Assay: as above
# Method in brief: as §1
row,Binder,SPOT peptide array binding signal intensity
1,FLIKFTPKFPQSIDH,6.5

# Target: CaHse1
# Assay: as above
# Method in brief: as §1
row,Binder,SPOT peptide array binding signal intensity
1,FLIKFTPKFPQSIDH,588

# Target: CaLsb1
# Assay: as above
# Method in brief: as §1
row,Binder,SPOT peptide array binding signal intensity
1,FLIKFTPKFPQSIDH,10

# Target: CaLsb4
# Assay: as above
# Method in brief: as §1
row,Binder,SPOT peptide array binding signal intensity
1,FLIKFTPKFPQSIDH,299

# Target: CaMyo5
# Assay: as above
# Method in brief: as §1
row,Binder,SPOT peptide array binding signal intensity
1,FLIKFTPKFPQSIDH,94

# Target: CaNbp2
# Assay: as above
# Method in brief: as §1
row,Binder,SPOT peptide array binding signal intensity
1,FLIKFTPKFPQSIDH,1020

# Target: CaRvs167
# Assay: as above
# Method in brief: as §1
row,Binder,SPOT peptide array binding signal intensity
1,FLIKFTPKFPQSIDH,651

# Target: CaRvs167-3
# Assay: as above
# Method in brief: as §1
row,Binder,SPOT peptide array binding signal intensity
1,FLIKFTPKFPQSIDH,2160

# Target: CaSho1
# Assay: as above
# Method in brief: as §1
row,Binder,SPOT peptide array binding signal intensity
1,FLIKFTPKFPQSIDH,2110

# Target: CaSla1-D1-D2
# Assay: as above
# Method in brief: as §1
row,Binder,SPOT peptide array binding signal intensity
1,FLIKFTPKFPQSIDH,43

# Target: CaSla1-D3
# Assay: as above
# Method in brief: as §1
row,Binder,SPOT peptide array binding signal intensity
1,FLIKFTPKFPQSIDH,585

# Target: ScAbp1
# Assay: as above
# Method in brief: as §1
row,Binder,SPOT peptide array binding signal intensity
1,FLIKFTPKFPQSIDH,7

# Target: ScBbc1
# Assay: as above
# Method in brief: as §1
row,Binder,SPOT peptide array binding signal intensity
1,FLIKFTPKFPQSIDH,5.5

# Target: ScBem1-D1
# Assay: as above
# Method in brief: as §1
row,Binder,SPOT peptide array binding signal intensity
1,FLIKFTPKFPQSIDH,47.5

# Target: ScBzz1-D1
# Assay: as above
# Method in brief: as §1
row,Binder,SPOT peptide array binding signal intensity
1,FLIKFTPKFPQSIDH,224

# Target: ScBzz1-D2
# Assay: as above
# Method in brief: as §1
row,Binder,SPOT peptide array binding signal intensity
1,FLIKFTPKFPQSIDH,611

# Target: ScCyk3
# Assay: as above
# Method in brief: as §1
row,Binder,SPOT peptide array binding signal intensity
1,FLIKFTPKFPQSIDH,145

# Target: ScFus1
# Assay: as above
# Method in brief: as §1
row,Binder,SPOT peptide array binding signal intensity
1,FLIKFTPKFPQSIDH,1850

# Target: ScHof1
# Assay: as above
# Method in brief: as §1
row,Binder,SPOT peptide array binding signal intensity
1,FLIKFTPKFPQSIDH,3.25

# Target: ScHse1
# Assay: as above
# Method in brief: as §1
row,Binder,SPOT peptide array binding signal intensity
1,FLIKFTPKFPQSIDH,2710

# Target: ScLsb1
# Assay: as above
# Method in brief: as §1
row,Binder,SPOT peptide array binding signal intensity
1,FLIKFTPKFPQSIDH,1

# Target: ScLsb2
# Assay: as above
# Method in brief: as §1
row,Binder,SPOT peptide array binding signal intensity
1,FLIKFTPKFPQSIDH,9

# Target: ScLsb3
# Assay: as above
# Method in brief: as §1
row,Binder,SPOT peptide array binding signal intensity
1,FLIKFTPKFPQSIDH,706

# Target: ScLsb4
# Assay: as above
# Method in brief: as §1
row,Binder,SPOT peptide array binding signal intensity
1,FLIKFTPKFPQSIDH,80

# Target: ScMyo3
# Assay: as above
# Method in brief: as §1
row,Binder,SPOT peptide array binding signal intensity
1,FLIKFTPKFPQSIDH,15.5

# Target: ScMyo5
# Assay: as above
# Method in brief: as §1
row,Binder,SPOT peptide array binding signal intensity
1,FLIKFTPKFPQSIDH,14

# Target: ScNbp2
# Assay: as above
# Method in brief: as §1
row,Binder,SPOT peptide array binding signal intensity
1,FLIKFTPKFPQSIDH,715

# Target: ScPex13
# Assay: as above
# Method in brief: as §1
row,Binder,SPOT peptide array binding signal intensity
1,FLIKFTPKFPQSIDH,86.5

# Target: ScRvs167
# Assay: as above
# Method in brief: as §1
row,Binder,SPOT peptide array binding signal intensity
1,FLIKFTPKFPQSIDH,47

# Target: ScSho1
# Assay: as above
# Method in brief: as §1
row,Binder,SPOT peptide array binding signal intensity
1,FLIKFTPKFPQSIDH,2000

# Target: ScSla1-D1-D2
# Assay: as above
# Method in brief: as §1
row,Binder,SPOT peptide array binding signal intensity
1,FLIKFTPKFPQSIDH,322

# Target: ScSla1-D3
# Assay: as above
# Method in brief: as §1
row,Binder,SPOT peptide array binding signal intensity
1,FLIKFTPKFPQSIDH,232

# Target: SpAbp1-D1
# Assay: as above
# Method in brief: as §1
row,Binder,SPOT peptide array binding signal intensity
1,FLIKFTPKFPQSIDH,50.5

# Target: SpBbc1
# Assay: as above
# Method in brief: as §1
row,Binder,SPOT peptide array binding signal intensity
1,FLIKFTPKFPQSIDH,27

# Target: SpBzz1-D1
# Assay: as above
# Method in brief: as §1
row,Binder,SPOT peptide array binding signal intensity
1,FLIKFTPKFPQSIDH,1440

# Target: SpBzz1-D2
# Assay: as above
# Method in brief: as §1
row,Binder,SPOT peptide array binding signal intensity
1,FLIKFTPKFPQSIDH,17.8

# Target: SpCyk3
# Assay: as above
# Method in brief: as §1
row,Binder,SPOT peptide array binding signal intensity
1,FLIKFTPKFPQSIDH,48.5

# Target: SpHof1
# Assay: as above
# Method in brief: as §1
row,Binder,SPOT peptide array binding signal intensity
1,FLIKFTPKFPQSIDH,662

# Target: SpHof1-2
# Assay: as above
# Method in brief: as §1
row,Binder,SPOT peptide array binding signal intensity
1,FLIKFTPKFPQSIDH,126

# Target: SpHof1-3
# Assay: as above
# Method in brief: as §1
row,Binder,SPOT peptide array binding signal intensity
1,FLIKFTPKFPQSIDH,1580

# Target: SpHse1
# Assay: as above
# Method in brief: as §1
row,Binder,SPOT peptide array binding signal intensity
1,FLIKFTPKFPQSIDH,1950

# Target: SpLsb1
# Assay: as above
# Method in brief: as §1
row,Binder,SPOT peptide array binding signal intensity
1,FLIKFTPKFPQSIDH,11.5

# Target: SpLsb4
# Assay: as above
# Method in brief: as §1
row,Binder,SPOT peptide array binding signal intensity
1,FLIKFTPKFPQSIDH,610

# Target: SpMyo1
# Assay: as above
# Method in brief: as §1
row,Binder,SPOT peptide array binding signal intensity
1,FLIKFTPKFPQSIDH,75

# Target: SpNbp2
# Assay: as above
# Method in brief: as §1
row,Binder,SPOT peptide array binding signal intensity
1,FLIKFTPKFPQSIDH,1010

# Target: SpPex13
# Assay: as above
# Method in brief: as §1
row,Binder,SPOT peptide array binding signal intensity
1,FLIKFTPKFPQSIDH,309

# Target: SpRvs167
# Assay: as above
# Method in brief: as §1
row,Binder,SPOT peptide array binding signal intensity
1,FLIKFTPKFPQSIDH,49.8

# Target: SpSla1-D1-D2
# Assay: as above
# Method in brief: as §1
row,Binder,SPOT peptide array binding signal intensity
1,FLIKFTPKFPQSIDH,4

# Target: SpSla1-D3
# Assay: as above
# Method in brief: as §1
row,Binder,SPOT peptide array binding signal intensity
1,FLIKFTPKFPQSIDH,172
